Measured values taken from PMC13494018.
Unmarked numbers belong to inactive results. The rule behind the calls is not given here.

B1: d8r1_design_ppi_877_dldesign_0_cycle0_af2pred (protein)
chain: ALRAATEALLAEAERLREEILELGRAAESESVRNFAEGVAREVERLIAEAKAAAADPEAALALAQAALRTAREGLAGVRALTAAKAE
B2: d8r1_design_ppi_888_dldesign_0_cycle1_af2pred (protein)
chain: ATEEEKEKLKKLVEELLKAGKEGTVEEAKKAAEKLVEAAKKASLEAVLAGIAEVAKAAAELAKVNPEAAEVAREAAIELAKIALEKAD
B3: d8r1_design_ppi_705_dldesign_0_cycle0_af2pred (protein)
chain: MTPSTRAMLHIGRANAAAQALAADPAAAAAAVAEEMAAAAREAAKASPEVREQNLRAMDAAVAALKAANPAVGAAARAAMEEELARL
B4: d8r1_design_ppi_156_dldesign_0_cycle1_af2pred (protein)
chain: MEEEKKKEEEEQKEAERMAKALENAIDAIEARVKAAPAAEQPALAKAADNAAAAADVLKKKDPELGQKVKDRANAVLAAARAK
B5: d8r1_design_ppi_1086_dldesign_0_cycle1_af2pred (protein)
chain: AAAAVAAAAAAGGEAAMAEFLDLSNPEQGKELKDKAAAKVAALAAANPAVAAQINAAYNAQLARGKALAAEARADK
B6: d8r1_design_ppi_1032_dldesign_0_cycle0_af2pred (protein)
chain: SEEEENKEKAEALEKAAKNTTAIGDEKAAKDAAGKEKGAKAYNGAAALYEAAAKVSSPERAKEFKAKAAEAKAKAAAAQAAAAA
B7: d8r1_design_ppi_1301_dldesign_0_cycle1_af2pred (protein)
chain: AENEADFNALKRVAQSILDRAAELAAAGADRALVERLAASAVQAAELAAEEGTPEEGAALIAETRAAVAAVLAA
B8: d8r1_design_ppi_433_dldesign_0_cycle0_af2pred (protein)
chain: SEEEERKEIEEEGRAMARALRTSARHHAELAKKDPAAGRAAFDADAAAIRAGATPEQQPLVDAAVAEGRALLDAVEAAL
B9: d8r1_design_ppi_271_dldesign_0_cycle1_af2pred (protein)
chain: ADAALAALIAEAAQAAYDDGPRGIAALAGALLRAFPSLSAETLAAIIAATAADPAAAAALIAALAAAHPEAAPALAAELRALLAELA
B10: d8r1_design_ppi_763_dldesign_0_cycle1_af2pred (protein)
chain: MEKAKELAAKGDALEEEAAKATPEEAAKLYREASKYYAEAARLLLPLGDENPEIGKVVKELMAKASASYQKAVALEA
B11: d8r1_design_ppi_136_dldesign_0_cycle1_af2pred (protein)
chain: SAAEEAARKSLFAVADSILAANLARAKAAAAAGDAAAAAAALQNTRDGGEMVTKMALARGDEETAAELAARFAAAAAEIAAILAA
B12: d8r1_design_ppi_1212_dldesign_0_cycle1_af2pred (protein)
chain: AAALAEKLVATALAIGDAVLKKYPEAFGAKLAAARALIAADPVAGIRALGEAAAEVAPAEIAPGIRSMLNAIADRAAELLA
B13: d8r1_design_ppi_473_dldesign_0_cycle1_af2pred (protein)
chain: STAEYLAQQQAALDATLAALDAAAAAVRTSAAGKALGDAAKKAMEIAKKLPVSVQLAVAQNQLAALQAAL
B14: d8r1_design_ppi_655_dldesign_0_cycle0_af2pred (protein)
chain: SDAKAAAQAAKNGAESATEKANEYEAKGKATGDKALLAKAKTLYDSAATLYAFGTKESGGEYQANLDAAKAKAAAAAALLA
B15: d8r1_design_ppi_1247_dldesign_0_cycle1_af2pred (protein)
chain: SSNKETSKLIREAMKIIGESLAAARAAVAAGDKAAAQAAVDAGVAKIEELAKKSKDPATKETLLKLAENLRRQGARVIA
B16: d8r1_design_ppi_978_dldesign_0_cycle1_af2pred (protein)
chain: MKHLEEQRKAAEKVAEKAAKEAEKEIAKVVSEEEAKKLAEKLKEQSKTSNELLVEKHKDLPVEEIEKLAERNAKGLALRALAIAKE
B17: d8r1_design_ppi_1231_dldesign_0_cycle1_af2pred (protein)
chain: MTEEEMAALVQAARDAAKAAAAAAGPAVAPTMAAMVALAEEERDNPGELESIAQSVATAAARAVAAAAAAA
B18: d8r1_design_ppi_1245_dldesign_0_cycle0_af2pred (protein)
chain: SVAEQRAELAAIVDRTLAAAAAEDPRAAGRAGAAELARLLARSSDEVKPAANAAIAAFNTLIRDPAAGAAALEAVRAELA
B19: d8r1_design_ppi_217_dldesign_0_cycle1_af2pred (protein)
chain: GDAVMEAAAAISNAAAAAIAAAKADPAKADEALAAATATAKALADATGKPLVKAVAKGATARVAAVAAAVKAAA
B20: d8r1_design_ppi_1244_dldesign_0_cycle0_af2pred (protein)
chain: EEEEKEEKETYEKAYYLAKAAINAVNTGKEAAVASGKAALIAAGKLIPEWAAEAKAAKTAEEIKAVAEKLAEAAKKKIE
B21: d8r1_design_ppi_1117_dldesign_0_cycle1_af2pred (protein)
chain: AAAEAQARALAAELLAEAFDDPELAARALALPPHHAAALAAGQIVAKKSDEEAAAAVARANQVHALAAAAAAAA
B22: d8r1_design_ppi_860_dldesign_0_cycle0_af2pred (protein)
chain: DEAYELAAEALARASELRAAAAAARAARGAAGVAEAAALDAEAVRVLEEAAKKLKALGSGLGKNLEAAARRLAERAAAATAAARA
B23: d8r1_design_ppi_568_dldesign_0_cycle1_af2pred (protein)
chain: AARHLALAIRGVLKADDAGDAEAAAKAKALLAKAAAALAAGDEAAAKAYATQAAAVADPAYAPVAEAVAAAAAA
B24: d8r1_design_ppi_92_dldesign_0_cycle1_af2pred (protein)
chain: ERERERAAIRALLATVDAEYAKAAKEGPEAADAGIERVAAAAAAAGALGPDTASAGRFAVGVYRTLAEKVKAAWAA
B25: d8r1_design_ppi_427_dldesign_0_cycle0_af2pred (protein)
chain: MSRIAAWVIAAISAAATDPAEADKVAARAAEEALANPEKADEALALAAETARAAGLDAATVDAAVARIRALVAAL
B26: d8r1_design_ppi_1354_dldesign_0_cycle1_af2pred (protein)
chain: SRAAAAKAFGKAAVEQLKKLAKAAGAEEARKLAKQLQADFAAFAAAVPEVAAEFKAAAEAAKKAAEEVAKEQEAKAAAAAAA
B27: d3r1_design_ppi_25_dldesign_0_cycle1_af2pred (protein)
chain: SMAAKSAELRAESRRESILAAARQFAAENPAQGPRALAKAEELVAKAKEFAAATKDPAEAAAFAAQQAEEFRAYLAALEAEAA
B28: d3r1_design_ppi_36_dldesign_0_cycle1_af2pred (protein)
chain: EEERLKEAEETYKKLLEELYKESLKEIEEAAKKGPEAAKKALEKAKAEFDEYEKGLLPEYAKEVKEKLEKEAEKLIKKAK
B29: d3r1_design_ppi_53_dldesign_0_cycle1_af2pred (protein)
chain: ASEADRAQVRAEGMAEALKLRAEAAAPLLSPEAVAEIKALAEKMAADPENRDAYYAAAVALLDAALAAAKA
B30: d3r1_design_ppi_79_dldesign_0_cycle0_af2pred (protein)
chain: MTDEEIAKKLIEVAKKAKEEAEKKLKDDPEKVKKVKEIAEEAIKEAKKDPKKGPEALQKAAEEMEKLVKE
B31: d3r1_design_ppi_121_dldesign_0_cycle0_af2pred (protein)
chain: DEALKTAEKAAKEVEELAKEAKEAGDEETAKGLEEMLEKIKELLEKAKKDPSKAKEYAKTAEAIAKVAKKNYEESLKKLKEEKE
B32: d3r1_design_ppi_121_dldesign_0_cycle1_af2pred (protein)
chain: MKALEEAKKAAEKVKKLAKEAKELGDEETAKGLKEMEEEIKKLYKKAKEDPSKAEEYAEIAKKIAEIAKKHYEESKKKLEKEKE
B33: d3r1_design_ppi_123_dldesign_0_cycle0_af2pred (protein)
chain: SENDKITLEQAKKLLEKEAKRAAEVAEKIDKEKAKKIKKYAEEALKKGKLTELAKAVKKVSEELEKYEKKLKEEEEKA
B34: d3r1_design_ppi_123_dldesign_0_cycle1_af2pred (protein)
chain: DPAVETTKANGKALLTKVAKEAAEVAAKIDPAKAKEITDYAAKALKAGDVTEIAKAVKKVSEELEKYKKELEKKEKEA
B35: d3r1_design_ppi_130_dldesign_0_cycle0_af2pred (protein)
chain: SASEKANNELAAKLAVESAKKYLEEAEKLEKEDKEKAKKLLKEIAEKAEAGVKAFADSPEAPELKKLAEEAKAKIEEI
B36: d3r1_design_ppi_135_dldesign_0_cycle1_af2pred (protein)
chain: GSLEEYEKLLAENSKLAVEKATKAAKEEVKKKGTEEAAKEATKRLEALAKALKSSGFKGTKEEAEKAKEAAKKLEKEAKKIAK
B37: d3r1_design_ppi_168_dldesign_0_cycle1_af2pred (protein)
chain: ANKEEAKKAATEGQDAMAELRALKKEGGDPEEIKKAGDKAIESYEKAGELDPSIKERADKMIEAAKKLTEEGIKASKEK
B38: d3r1_design_ppi_175_dldesign_0_cycle1_af2pred (protein)
chain: GSAATLAATAAKLAVKSAKKEMEEAKKNPETGPERLEKYAEILEKAAKDAKATGTAEAKEAAKEAEKEAKKAKEEAKKLK

biological target: PDL1, Q9NZQ7
Sequence (Q9NZQ7 whole entry): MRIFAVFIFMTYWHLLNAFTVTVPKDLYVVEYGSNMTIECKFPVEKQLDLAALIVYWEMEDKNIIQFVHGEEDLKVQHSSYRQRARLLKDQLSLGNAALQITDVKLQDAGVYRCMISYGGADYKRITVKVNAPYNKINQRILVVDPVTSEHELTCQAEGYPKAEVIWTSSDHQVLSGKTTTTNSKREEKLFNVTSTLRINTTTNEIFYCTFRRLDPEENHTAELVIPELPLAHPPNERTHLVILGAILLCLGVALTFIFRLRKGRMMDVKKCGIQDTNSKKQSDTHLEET

Binder	binding in a display sort
B1	not found
B2	not found
B3	not found
B4	not found
B5	not found
B6	not found
B7	not found
B8	not found
B9	not found
B10	not found
B11	not found
B12	not found
B13	not found
B14	not found
B15	not found
B16	not found
B17	not found
B18	not found
B19	not found
B20	not found
B21	not found
B22	not found
B23	not found
B24	not found
B25	not found
B26	not found

biological target: VTCN1, Q7Z7D3
Sequence (Q7Z7D3 whole entry): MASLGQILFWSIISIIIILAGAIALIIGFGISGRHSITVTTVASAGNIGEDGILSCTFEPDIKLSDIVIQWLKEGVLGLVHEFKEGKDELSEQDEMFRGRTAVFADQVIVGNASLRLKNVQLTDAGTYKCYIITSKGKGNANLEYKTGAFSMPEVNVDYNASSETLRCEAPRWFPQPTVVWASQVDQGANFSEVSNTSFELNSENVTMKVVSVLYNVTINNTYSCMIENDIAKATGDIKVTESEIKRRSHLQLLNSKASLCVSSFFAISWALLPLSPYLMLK

Binder	binding in a display sort
B27	not found
B28	not found
B29	not found
B30	not found
B31	not found
B32	not found
B33	not found
B34	not found
B35	not found
B36	not found
B37	not found
B38	not found
